The source of these data is paper doi:10.1101/2024.03.05.583629.

One assay concerns the target pT7_6His-AlfaTag-HOXD13 (human, UniProt P35453 263-343). Briefly: PADIT-seq. Particulars: dsDNA, one strand shown.
A further assay has as its target pT7_6His-AlfaTag-ZIF268 (human, UniProt P18146 335-423). Briefly: PADIT-seq. As to conditions: dsDNA, one strand shown.

Sequence of pT7_6His-AlfaTag-HOXD13 (P35453 263-343): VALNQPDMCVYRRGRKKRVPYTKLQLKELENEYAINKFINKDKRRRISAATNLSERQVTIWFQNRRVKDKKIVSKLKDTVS

Take “CTCGAGGATATCAAGATCTGGCCTCGGCCTTTTATGCGGAACCTCTAGCTAGCCGACTCACTATAGGGATAATCGCCCTGAGCAAAGACC”: the binding signal worked out at 1.88 ± 0.0756 log2FC with pT7_6His-AlfaTag-HOXD13 and 0.00428 ± 0.0795 log2FC in the assay with pT7_6His-AlfaTag-ZIF268.
For “CTCGAGGATATCAAGATCTGGCCTCGGCTTTTTAGTTGGAACCTCTAGCTAGCCGACTCACTATAGGGATAATCGCCCTGAGCAAAGACC”, in that order: 0.658 ± 0.103 log2FC and 0.189 ± 0.0984 log2FC.
The corresponding values for “CTCGAGGATATCAAGATCTGGCCTCGGCGCGTGGTACGGAACCTCTAGCTAGCCGACTCACTATAGGGATAATCGCCCTGAGCAAAGACC” are -0.921 ± 0.116 log2FC and 0.427 ± 0.0903 log2FC.
For “CTCGAGGATATCAAGATCTGGCCTCGGCGTTTTAGCAGGAACCTCTAGCTAGCCGACTCACTATAGGGATAATCGCCCTGAGCAAAGACC”, in that order: 0.799 ± 0.115 log2FC and 0.0694 ± 0.112 log2FC.
Regarding “CTCGAGGATATCAAGATCTGGCCTCGGCCGCCAGCGCGGAACCTCTAGCTAGCCGACTCACTATAGGGATAATCGCCCTGAGCAAAGACC”, the binding signal in the assay with pT7_6His-AlfaTag-HOXD13 is -0.898 ± 0.171 log2FC; with pT7_6His-AlfaTag-ZIF268, 0.462 ± 0.139 log2FC.
The corresponding values for “CTCGAGGATATCAAGATCTGGCCTCGGCATTTTACGTGGAACCTCTAGCTAGCCGACTCACTATAGGGATAATCGCCCTGAGCAAAGACC” are 2.63 ± 0.0745 log2FC and 0.139 ± 0.0815 log2FC.
The corresponding values for “CTCGAGGATATCAAGATCTGGCCTCGGCGCGGGCGCGGGAACCTCTAGCTAGCCGACTCACTATAGGGATAATCGCCCTGAGCAAAGACC” are -1.05 ± 0.132 log2FC and 0.156 ± 0.102 log2FC.
For “CTCGAGGATATCAAGATCTGGCCTCGGCGCAGTAAAAGGAACCTCTAGCTAGCCGACTCACTATAGGGATAATCGCCCTGAGCAAAGACC”, in that order: 2.28 ± 0.0773 log2FC and 0.0357 ± 0.0818 log2FC.
For “CTCGAGGATATCAAGATCTGGCCTCGGCTGGCTAAAAGGAACCTCTAGCTAGCCGACTCACTATAGGGATAATCGCCCTGAGCAAAGACC”, the results for the binding signal in the assay with pT7_6His-AlfaTag-HOXD13 and in the assay with pT7_6His-AlfaTag-ZIF268 were -0.708 ± 0.106 log2FC and 0.0373 ± 0.0882 log2FC, respectively.
The corresponding values for “CTCGAGGATATCAAGATCTGGCCTCGGCCGCCACCGCGGAACCTCTAGCTAGCCGACTCACTATAGGGATAATCGCCCTGAGCAAAGACC” are -0.959 ± 0.127 log2FC and 0.142 ± 0.0977 log2FC.
For “CTCGAGGATATCAAGATCTGGCCTCGGCTTTTTATCGGGAACCTCTAGCTAGCCGACTCACTATAGGGATAATCGCCCTGAGCAAAGACC”, in that order: 1.91 ± 0.0856 log2FC and 0.00149 ± 0.091 log2FC.
The corresponding values for “CTCGAGGATATCAAGATCTGGCCTCGGCATCCCACGCGGAACCTCTAGCTAGCCGACTCACTATAGGGATAATCGCCCTGAGCAAAGACC” are -0.991 ± 0.113 log2FC and 0.41 ± 0.087 log2FC.
With “CTCGAGGATATCAAGATCTGGCCTCGGCGTTTTACGGGGAACCTCTAGCTAGCCGACTCACTATAGGGATAATCGCCCTGAGCAAAGACC”, the binding signal with pT7_6His-AlfaTag-HOXD13 turned out to be 3.16 ± 0.0771 log2FC; with pT7_6His-AlfaTag-ZIF268, 0.0617 ± 0.0868 log2FC.
